# Results from PubChem BioAssay.
# For some assays here: Potency and affinity values are given separately. Calls of active or inactive are those of the source.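 Rule for the calls, unless noted: active = earlier screen potentiator hit that boosts the TRPC4 ion channel at some dose, with a dose response; inactive = no potentiation, no dose response, or not a prior hit.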
# Key:
# [1] = tested on: TRPC4 beta (transient receptor potential cation channel C4), mouse; test: activators of mouse TRPC4 channel, confirmation, cell-based, Fluo4 calcium, HEK293 TRPC4beta/mu-opioid, duplicates, 10 µM (AID 2426;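 active = fluorescence ratio normalized to control raised more than 50% in primary screen plus both repeat runs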;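 note: percent rise of integrated ratio over buffer wells lacking compound which define 0%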); conditions: Fluo4 calcium fluorescence, at 10 µM; active compounds read high
# [2] = tested on: transient receptor potential cation channel C4 beta (TRPC4), mouse; test: activators of mouse TRPC4 channel, confirmation, cell-based, second round, Fluo4, HEK293 TRPC4beta/mu-opioid, 1 µM (AID 2461;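 active = primary screen active and over 50% activation in each of two duplicate runs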;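 for activation: 0% = wells without test compound as baseline of integrated fluorescence ratio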); conditions: Fluo4 calcium fluorescence, at 1 µM; active compounds read high
# [3] = tested on: TRPC4 (transient receptor potential cation channel C4 beta), mouse; test: positive allosteric modulators of mouse TRPC4, confirmation, cell-based, second round, Fluo-4, HEK293 TRPC4beta/mu-opioid, 1 µM (AID 2554;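 active = primary screen hit whose fluorescence ratio, in both repeats, exceeds the weak agonist control mean by 3 SD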); conditions: DAMGO EC20, Fluo-4 calcium flux, at 1 µM; active compounds read high
# [4] = tested on: TRPC4 beta (transient receptor potential cation channel C4), mouse; test: positive allosteric modulators of mouse TRPC4, confirmation, cell-based, Fluo-4, HEK293 TRPC4beta/mu-opioid (AID 2555;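 active = primary screen hit whose calcium fluorescence ratio, in both repeats, exceeds the weak agonist control mean by 3 SD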); conditions: DAMGO EC20, Fluo-4 calcium flux, at 10 µM; active compounds read high
# [5] = target: Short transient receptor potential channel 4 (Mus musculus) (UniProt Q9QUQ5); test: inhibitors of mouse TRPC4 channel, confirmation, cell-based, Fluo4, HEK293 TRPC4beta/mu-opioid (AID 2636;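 active = calcium signal cut by more than 3 SD below the full-agonist control yet still positive, in both repeats and the earlier primary screen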); conditions: DAMGO, Fluo4 calcium flux, at 10 µM; active compounds read high
# Sequence of Short transient receptor potential channel 4 (Mus musculus) (Q9QUQ5 whole entry, looked up): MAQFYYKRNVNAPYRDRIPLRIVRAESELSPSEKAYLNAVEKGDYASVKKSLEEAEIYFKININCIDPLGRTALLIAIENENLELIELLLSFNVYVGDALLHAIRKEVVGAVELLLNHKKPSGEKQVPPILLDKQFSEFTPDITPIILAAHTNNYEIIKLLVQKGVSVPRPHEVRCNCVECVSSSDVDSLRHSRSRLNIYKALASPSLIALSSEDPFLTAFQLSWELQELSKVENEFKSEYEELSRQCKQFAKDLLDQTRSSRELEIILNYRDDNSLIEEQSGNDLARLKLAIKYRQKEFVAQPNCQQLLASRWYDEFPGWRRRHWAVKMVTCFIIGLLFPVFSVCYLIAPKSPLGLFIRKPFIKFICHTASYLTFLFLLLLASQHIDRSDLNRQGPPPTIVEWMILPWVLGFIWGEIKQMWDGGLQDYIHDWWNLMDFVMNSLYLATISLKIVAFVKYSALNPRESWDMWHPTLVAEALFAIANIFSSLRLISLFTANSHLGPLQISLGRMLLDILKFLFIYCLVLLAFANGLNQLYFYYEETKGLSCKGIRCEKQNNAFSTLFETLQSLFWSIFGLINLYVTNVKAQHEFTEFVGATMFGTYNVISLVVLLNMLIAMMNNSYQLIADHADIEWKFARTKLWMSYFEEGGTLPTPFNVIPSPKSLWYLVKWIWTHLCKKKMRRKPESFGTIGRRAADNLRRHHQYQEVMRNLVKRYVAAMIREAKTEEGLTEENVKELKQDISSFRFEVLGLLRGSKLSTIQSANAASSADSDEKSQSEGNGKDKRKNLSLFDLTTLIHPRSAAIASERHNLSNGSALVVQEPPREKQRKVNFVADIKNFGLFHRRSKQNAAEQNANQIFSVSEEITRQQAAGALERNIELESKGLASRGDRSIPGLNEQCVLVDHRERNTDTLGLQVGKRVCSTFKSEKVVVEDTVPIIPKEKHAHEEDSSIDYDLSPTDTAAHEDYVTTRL
# [6] = target: Short transient receptor potential channel 4 (Mus musculus) (UniProt Q9QUQ5); test: inhibitors of mouse TRPC4 channel, confirmation, cell-based, second round, Fluo4, HEK293 TRPC4beta/mu-opioid, 1 µM (AID 2637;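 active = calcium signal ratio cut to more than 3 SD under the fully stimulated control mean yet still positive, in both repeats and the primary screen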;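 for inhibition: percent of integrated ratio relative to wells lacking test compound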); conditions: Fluo4 calcium flux, DAMGO, at 1 µM; active compounds read high
# [7] = target: Short transient receptor potential channel 4 (Mus musculus) (UniProt Q9QUQ5); test: TRPC4 positive allosteric modulators, dose response, cell-based, HEK293 TRPC4/mu-opioid, Fluo-4 calcium, EC20 DAMGO (AID 434941);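 note: calcium entry triggered by an EC20 dose of DAMGO at the co-expressed mu-opioid receptor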
# [8] = target: Short transient receptor potential channel 4 (Mus musculus) (UniProt Q9QUQ5); test: mouse TRPC4 channel inhibitors, dose response, cell-based, HEK293 TRPC4/mu-opioid, Fluo-4 calcium (AID 434942;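 active = primary screen inhibitor hit that blocks the TRPC4 channel at some tested dose, yielding a dose curve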)
# [9] = target: Short transient receptor potential channel 6 (Mus musculus) (UniProt Q61143); test: inhibition of mouse TRPC6 channel, confirmation, selectivity assay for TRPC4 inhibitor project, cell-based, HEK293, membrane potential dye, duplicate (AID 434948;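 active = active in primary screen and both duplicates, each dropping signal beyond three positive-control SD with fluorescence still positive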); conditions: HEK293 TRPC6, membrane potential dye fluorescence, at 10 µM, stimulated with maximal-effect acetylcholine; active compounds read high
# Sequence of Short transient receptor potential channel 6 (Mus musculus) (Q61143 whole entry, looked up): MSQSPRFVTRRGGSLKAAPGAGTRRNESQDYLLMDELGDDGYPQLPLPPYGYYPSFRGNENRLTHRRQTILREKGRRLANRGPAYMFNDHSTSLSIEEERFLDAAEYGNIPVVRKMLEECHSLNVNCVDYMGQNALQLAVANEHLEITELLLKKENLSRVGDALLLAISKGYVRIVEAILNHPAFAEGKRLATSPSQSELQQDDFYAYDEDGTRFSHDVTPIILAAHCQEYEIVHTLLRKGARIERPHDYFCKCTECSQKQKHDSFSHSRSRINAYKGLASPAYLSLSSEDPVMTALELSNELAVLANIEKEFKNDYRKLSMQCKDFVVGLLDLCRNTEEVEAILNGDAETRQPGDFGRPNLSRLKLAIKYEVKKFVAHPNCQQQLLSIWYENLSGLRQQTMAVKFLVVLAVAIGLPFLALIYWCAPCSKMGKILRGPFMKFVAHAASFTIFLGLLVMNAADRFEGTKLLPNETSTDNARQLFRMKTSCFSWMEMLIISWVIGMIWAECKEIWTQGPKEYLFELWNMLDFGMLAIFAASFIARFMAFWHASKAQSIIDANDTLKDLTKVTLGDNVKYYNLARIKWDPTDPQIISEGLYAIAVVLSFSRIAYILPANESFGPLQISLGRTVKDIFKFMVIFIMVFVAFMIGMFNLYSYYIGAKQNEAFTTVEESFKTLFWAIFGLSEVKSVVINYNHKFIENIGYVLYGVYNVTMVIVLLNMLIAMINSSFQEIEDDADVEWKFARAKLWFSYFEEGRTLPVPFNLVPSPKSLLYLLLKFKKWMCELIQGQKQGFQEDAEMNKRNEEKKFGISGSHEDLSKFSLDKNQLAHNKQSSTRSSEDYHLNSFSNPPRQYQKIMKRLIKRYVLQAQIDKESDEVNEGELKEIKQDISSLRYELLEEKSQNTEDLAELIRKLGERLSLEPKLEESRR
# [10] = target: Short transient receptor potential channel 6 (Mus musculus) (UniProt Q61143); test: activation of mouse TRPC6 channel, confirmation, selectivity assay for TRPC4 activator project, cell-based, HEK293, membrane potential dye, duplicate (AID 434950;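 active = membrane potential signal rise above negative control mean plus 3 SD in both duplicates, also active in the earlier TRPC4 screen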;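 for activation: 0% = buffer only wells and 100% = acetylcholine maximal-effect wells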); conditions: HEK293 TRPC6, membrane potential fluorescence, at 10 µM; active compounds read high
# [11] = target: Short transient receptor potential channel 6 (Mus musculus) (UniProt Q61143); test: TRPC6 potentiation by TRPC4 potentiator hits, confirmation, selectivity assay for TRPC4 potentiator project, HEK293 cells, membrane potential dye, duplicate (AID 434952;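 active = compound raising the membrane signal above positive-control mean plus 3 SD in both repeats, and a primary screen hit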); conditions: HEK293 TRPC6, membrane potential dye fluorescence, at 10 µM, maximal acetylcholine added after compound; active compounds read high
# [12] = target: Short transient receptor potential channel 4 (Mus musculus) (UniProt Q9QUQ5); test: calcium flux activators in TRPC4/5HT1a cells, counter-screen for TRPC4 activator project, cell-based, second counter screen, HEK293 TRPC4/5HT1a, Fluo-4 (AID 434977;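 active = calcium signal rise above buffer-control mean plus 5 SD in both duplicates, and also a hit in the primary screen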;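 for activation: plate controls were assay buffer for no effect and maximal serotonin response for full effect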); conditions: Fluo-4 calcium flux, at 10 µM; active compounds read high
# [13] = calcium flux inhibitors in TRPC4/5HT1a cells, confirmation, counter-screen for TRPC4 inhibitor project, cell-based, second counter screen, HEK293 TRPC4/5HT1a, Fluo-4 (AID 434978;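 active = primary screen active whose calcium signal fell more than 3 SD beyond the full-serotonin control mean in both duplicate plates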;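 note: serotonin given first at submaximal then at maximal dose after compound preincubation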); conditions: Fluo-4 calcium flux, at 10 µM, serotonin added to trigger calcium flux; active compounds read high
# [14] = tested on: TRPC4 (mouse), co-expressed with 5HT1a in HEK293; test: calcium flux potentiators in TRPC4/5HT1a cells, confirmation, counter-screen for TRPC4 potentiator project, cell-based, second counter screen, HEK293 TRPC4/5HT1a, Fluo-4 (AID 434979;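 active = signal rise over 3 SD above mean of control wells given weak agonist, in both repeats and first screen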); conditions: Fluo-4 calcium flux, at 10 µM, serotonin added at its EC20 dose; active compounds read high
# [15] = calcium flux activation in mu-opioid HEK293 cells, confirmation, counter-screen for TRPC4 activator project, cell-based, HEK293 mu-opioid receptor line (AID 449723;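 active = hit in primary screen, with calcium signal over 5 SD above buffer well mean in both duplicates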;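 note: counter screen cells carry the mu-opioid receptor alone and lack TRPC4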); conditions: Fluo-4 calcium fluorescence, at 10 µM; active compounds read high
# [16] = calcium flux enhancement in mu-opioid HEK293 cells, confirmation, counter-screen for TRPC4 allosteric potentiator project, cell-based, HEK293 mu-opioid receptor line (AID 449724;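 active = calcium signal rise more than 3 SD above the low-dose agonist control mean, in both duplicate plates and the primary screen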;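 note: HEK293 cells carrying mu-opioid receptor only with no TRPC4 channel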); conditions: Fluo-4 calcium flux, at 10 µM, compound added before EC20 DAMGO stimulus; active compounds read high
# [17] = thallium flux activation in parental CHO cells, counter-screen for KCNQ1 potentiator project (AID 493006;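 active = duplicate-averaged activation above buffer control mean plus 5 SD of those controls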;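 for activation: fluorescence ratio of max minus min over baseline after K+ and Tl+ depolarization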); conditions: parental CHO-K1 cells, FluxOR thallium flux, at 10 µM; active compounds read high
# [18] = target: Potassium voltage-gated channel subfamily KQT member 1 (Homo sapiens) (UniProt P51787); test: KCNQ1 potassium channel potentiators, confirmation, FluxOR thallium flux, CHO cells, duplicates (AID 493007;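 active = potentiation averaged over duplicate wells exceeding buffer-only control mean by more than 3 SD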;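 note: 0% = buffer-only wells and 100% = R-L3 activator control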); conditions: KCNQ1 cell line, FluxOR thallium flux fluorescence, at 10 µM; active compounds read high, % of reference activator effect, buffer zero
# Sequence of Potassium voltage-gated channel subfamily KQT member 1 (Homo sapiens) (P51787 whole entry, looked up): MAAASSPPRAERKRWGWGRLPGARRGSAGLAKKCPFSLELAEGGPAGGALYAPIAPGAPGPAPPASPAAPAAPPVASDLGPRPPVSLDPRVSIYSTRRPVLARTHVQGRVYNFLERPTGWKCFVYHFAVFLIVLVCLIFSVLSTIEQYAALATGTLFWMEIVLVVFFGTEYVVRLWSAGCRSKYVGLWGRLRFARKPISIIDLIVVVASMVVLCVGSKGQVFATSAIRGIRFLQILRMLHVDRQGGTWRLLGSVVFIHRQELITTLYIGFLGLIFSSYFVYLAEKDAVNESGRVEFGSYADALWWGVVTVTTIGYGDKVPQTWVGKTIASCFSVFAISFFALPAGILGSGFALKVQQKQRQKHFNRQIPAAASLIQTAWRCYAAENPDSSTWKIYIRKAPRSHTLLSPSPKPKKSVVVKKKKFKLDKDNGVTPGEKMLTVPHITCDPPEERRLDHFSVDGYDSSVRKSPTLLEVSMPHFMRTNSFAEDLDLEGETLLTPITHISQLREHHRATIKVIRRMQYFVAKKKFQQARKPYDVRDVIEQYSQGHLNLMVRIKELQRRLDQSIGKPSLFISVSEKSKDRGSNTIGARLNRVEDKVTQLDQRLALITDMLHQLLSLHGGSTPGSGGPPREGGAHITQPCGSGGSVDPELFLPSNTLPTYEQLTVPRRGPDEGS
# [19] = target: Potassium voltage-gated channel subfamily KQT member 2 (Rattus norvegicus) (UniProt O88943); test: rat KCNQ2 channel potentiation, selectivity assay for KCNQ1 potentiator project, KCNQ2-CHO-K1 cells (AID 493009;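 active = mean duplicate potentiation above the buffer control mean plus 5 SD of buffer wells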;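 note: assay conditions were tuned for KCNQ1 rather than KCNQ2 modulators; signal is max minus min fluorescence divided by baseline after thallium stimulus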); conditions: FluxOR thallium flux fluorescence, at 10 µM; active compounds read high, scaled: buffer 0, activator control 100
# Sequence of Potassium voltage-gated channel subfamily KQT member 2 (Rattus norvegicus) (O88943 whole entry, looked up): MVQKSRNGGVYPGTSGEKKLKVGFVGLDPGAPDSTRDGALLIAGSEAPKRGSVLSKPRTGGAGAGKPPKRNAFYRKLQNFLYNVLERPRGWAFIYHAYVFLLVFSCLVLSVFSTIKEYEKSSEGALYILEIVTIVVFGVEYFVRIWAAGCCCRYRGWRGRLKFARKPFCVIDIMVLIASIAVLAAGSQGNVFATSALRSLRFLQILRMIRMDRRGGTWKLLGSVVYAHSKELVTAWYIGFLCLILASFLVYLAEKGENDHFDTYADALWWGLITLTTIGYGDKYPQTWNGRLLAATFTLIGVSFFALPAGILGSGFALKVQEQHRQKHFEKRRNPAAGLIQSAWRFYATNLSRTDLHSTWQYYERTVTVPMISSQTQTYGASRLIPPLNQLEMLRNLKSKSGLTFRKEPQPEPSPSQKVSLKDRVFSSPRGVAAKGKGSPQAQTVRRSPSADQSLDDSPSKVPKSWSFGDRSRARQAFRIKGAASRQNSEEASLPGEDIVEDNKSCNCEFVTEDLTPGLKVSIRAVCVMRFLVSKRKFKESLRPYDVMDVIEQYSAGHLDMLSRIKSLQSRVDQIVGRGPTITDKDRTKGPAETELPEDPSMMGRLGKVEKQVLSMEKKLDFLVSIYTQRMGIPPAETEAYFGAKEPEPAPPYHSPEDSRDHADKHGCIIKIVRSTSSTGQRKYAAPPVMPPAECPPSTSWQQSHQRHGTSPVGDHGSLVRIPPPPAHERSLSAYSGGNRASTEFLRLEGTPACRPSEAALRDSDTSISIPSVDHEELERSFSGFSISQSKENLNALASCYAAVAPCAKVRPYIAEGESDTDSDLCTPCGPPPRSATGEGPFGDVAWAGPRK
# [20] = target: Potassium voltage-gated channel subfamily KQT member 1 (Homo sapiens) (UniProt P51787); test: KCNQ1 channel current potentiators, confirmation, orthogonal assay for KCNQ1 potentiator project, IonWorks patch clamp, KCNQ1-CHO cells (AID 493184;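 active = current rise at least 3 SD above the untreated control mean in each of two repeat wells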); conditions: automated patch clamp current, at 10 µM; active compounds read high
smiles,measurement,setting,value
Cc1ccc(C)c(OCCCCCn2ccnc2)c1,activation,[1],174% (active)
same,outcome,[2],inactive
same,outcome,[3],inactive
same,outcome,[4],inactive
same,outcome,[5],inactive
same,outcome,[6],inactive
same,outcome,[7],inactive
same,outcome,[8],inactive
same,outcome,[9],inactive
same,activation,[10],49% (active)
same,outcome,[11],inactive
same,activation,[12],25.7% (active)
same,outcome,[13],inactive
same,outcome,[14],inactive
same,outcome,[15],inactive
same,outcome,[16],inactive
COc1ccc(C(CNC(=O)c2cc(SC)ccc2Cl)N(C)C)cc1 (centres undefined),activation,[1],103% (active)
same,activation,[2],77% (active)
same,outcome,[3],inactive
same,outcome,[4],inactive
same,outcome,[5],inactive
same,outcome,[6],inactive
same,outcome,[7],inactive
same,outcome,[8],inactive
same,outcome,[9],inactive
same,activation,[10],65% (active)
same,outcome,[11],inactive
same,outcome,[12],inactive
same,outcome,[13],inactive
same,outcome,[14],inactive
same,outcome,[15],inactive
same,outcome,[16],inactive
CC(C)(C)c1cc(Cl)ccc1OCCn1ccnc1,activation,[1],57% (active)
same,outcome,[2],inactive
same,outcome,[3],inactive
same,outcome,[4],inactive
same,outcome,[5],inactive
same,outcome,[6],inactive
same,outcome,[7],inactive
same,outcome,[8],inactive
same,outcome,[9],inactive
same,outcome,[10],inactive
same,outcome,[11],inactive
same,activation,[12],17.9% (active)
same,outcome,[13],inactive
same,potentiation,[14],14.1% (active)
same,outcome,[15],inactive
same,outcome,[16],inactive
CC(C)(C)c1ccc(C(=O)NC(=S)NNC(=O)c2cccs2)cc1,activation,[1],226% (active)
same,outcome,[2],inactive
same,outcome,[3],inactive
same,outcome,[4],inactive
same,outcome,[5],inactive
same,outcome,[6],inactive
same,outcome,[7],inactive
same,outcome,[8],inactive
same,outcome,[9],inactive
same,outcome,[10],inactive
same,outcome,[11],inactive
same,activation,[12],199% (active)
same,outcome,[13],inactive
same,outcome,[14],inactive
same,activation,[15],84.8% (active)
same,outcome,[16],inactive
same,activation,[17],136% (active)
same,potentiation,[18],97% (active)
same,potentiation,[19],188% (active)
same,outcome,[20],inactive
Cc1cccc(C(=O)NNC(=S)NC(=O)c2ccccc2)c1,activation,[1],230% (active)
same,outcome,[2],inactive
same,outcome,[3],inactive
same,outcome,[4],inactive
same,outcome,[5],inactive
same,outcome,[6],inactive
same,outcome,[7],inactive
same,outcome,[8],inactive
same,outcome,[9],inactive
same,activation,[10],54.5% (active)
same,outcome,[11],inactive
same,activation,[12],153% (active)
same,outcome,[13],inactive
same,outcome,[14],inactive
same,activation,[15],83.3% (active)
same,outcome,[16],inactive
same,outcome,[17],inactive
same,potentiation,[18],74.5% (active)
same,potentiation,[19],192% (active)
same,outcome,[20],inactive
CCN1/C(=C\c2ccc3ccccc3[n+]2CC)Sc2cc(C)ccc21,activation,[1],544% (active)
same,activation,[2],147% (active)
same,outcome,[3],inactive
same,potentiation,[4],18% (active)
same,outcome,[5],inactive
same,outcome,[6],inactive
same,outcome,[7],inactive
same,outcome,[8],inactive
same,outcome,[9],inactive
same,outcome,[10],inactive
same,outcome,[11],inactive
same,activation,[12],600% (active)
same,outcome,[13],inactive
same,potentiation,[14],110% (active)
same,activation,[15],672% (active)
same,activation,[16],27400% (active)
Cc1ccc(S(=O)(=O)Nc2cccc(C(=O)NCC(c3ccccc3)N(C)C)c2)cc1F (centres undefined),activation,[1],84% (active)
same,outcome,[2],inactive
same,outcome,[3],inactive
same,outcome,[4],inactive
same,outcome,[5],inactive
same,inhibition,[6],78% (active)
same,outcome,[7],inactive
same,outcome,[9],inactive
same,activation,[10],37.5% (active)
same,outcome,[11],inactive
same,outcome,[12],inactive
same,outcome,[13],inactive
same,outcome,[14],inactive
same,outcome,[15],inactive
same,outcome,[16],inactive
